# Pol eta inh – inhibitors of human DNA polymerase eta; Q9Y253; recombinant Pol eta, fluorescent DNA replication assay; Potency, µM (series often up to 114 µM), inactives show at the highest dose activity change, negative = inhibition, hits mostly inhibitors; 390,000 tested, 1.2% active; further: on the % scale 0 is the no-effect control and ±100 the full control effect
# Target sequence (Q9Y253 whole entry, looked up): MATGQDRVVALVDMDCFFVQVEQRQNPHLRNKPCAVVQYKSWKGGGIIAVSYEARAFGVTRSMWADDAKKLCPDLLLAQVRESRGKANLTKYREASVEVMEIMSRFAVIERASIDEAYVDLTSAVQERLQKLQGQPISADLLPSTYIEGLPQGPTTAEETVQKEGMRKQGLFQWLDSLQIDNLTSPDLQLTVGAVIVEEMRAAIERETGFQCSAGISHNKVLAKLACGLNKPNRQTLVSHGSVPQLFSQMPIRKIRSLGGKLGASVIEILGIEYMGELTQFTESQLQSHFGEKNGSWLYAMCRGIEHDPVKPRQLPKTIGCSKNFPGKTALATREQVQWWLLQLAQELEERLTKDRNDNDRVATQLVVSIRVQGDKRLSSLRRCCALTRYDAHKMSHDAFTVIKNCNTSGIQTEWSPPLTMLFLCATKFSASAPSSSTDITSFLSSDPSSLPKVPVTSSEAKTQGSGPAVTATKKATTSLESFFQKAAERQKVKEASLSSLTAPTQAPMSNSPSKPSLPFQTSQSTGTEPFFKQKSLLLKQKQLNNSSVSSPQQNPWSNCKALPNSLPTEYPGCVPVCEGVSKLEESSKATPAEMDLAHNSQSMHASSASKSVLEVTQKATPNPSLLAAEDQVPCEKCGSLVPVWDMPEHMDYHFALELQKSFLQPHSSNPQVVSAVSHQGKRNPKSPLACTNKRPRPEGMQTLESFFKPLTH
#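 Fluorescent replication assay: 50 nM final substrate added after a 15 min room-temperature compound preincubation with 10 nM enzyme. Signal taken at 0 min and again at 10 min.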
# POLI inh – blocks human DNA polymerase iota activity; Q9UNA4; Potency, µM (doses to about 115 µM), inactives show at the highest dose activity, negative = inhibition, actives largely listed as inhibitors; 390,000 tested, 1% active; Pol iota fluorescent replication assay, 10 min
#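 Pol iota at 10 nM preincubated 15 min with compounds at room temperature; reaction started with fluorescent substrate, 50 nM final. Fluorescence read kinetically at 0 and 10 min; buffer-only wells as negative control.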
# FEN1 inh-1 – human FEN1 inhibition; 390,000 tested, 0.35% active; Potency, µM (doses to about 114 µM), without a hit: top-dose activity change, negative = inhibition, usual class: inhibitors; AID 588795; P39748; Recombinant FEN1 flap cleavage, fluorescence, 15 min; further: on the % scale 0 is the no-effect control and ±100 the full control effect; nearly all actives have a fitted effect of over 65% in size
#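 FEN1 at 10 nM, compound pretreatment for 15 min (room temperature), 50 nM final substrate to initiate; endpoint reads at 0 and 15 min; DMSO-only plates used as vehicle background.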
# WRN inhibitor – inhibitors of human WRN helicase; WRN helicase unwinding, fluorescent forked duplex, kinetic; Potency, µM (highest dose often 114 µM), inactives show top-dose activity change, negative = inhibition, hits mostly inhibitors; 360,000 tested, 0.46% active; AID 651768; further: on the % scale 0 is the no-effect control and ±100 the full control effect; nearly all actives have a fitted effect of over 55% in size
#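 Primary qHTS, 1536-well format. 20 nM WRN + compound, 15 min RT; start with 100 nM forked fluorophore/quencher duplex, 2 mM ATP (final); kinetic read ex 525/em 598 nm.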
# POLB inh – inhibitors of human DNA polymerase beta. P06746. Pol beta primer extension/strand displacement, fluorescence kinetic. Potency, µM (highest dose often 114 µM), without a hit: top-dose activity change, negative = inhibition, hits mostly inhibitors. 340,000 tested, 1.3% active; further: on the % scale 0 is the no-effect control and ±100 the full control effect
#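 Pol beta (10 nM) was preincubated with compound for 15 min at room temperature. The reaction was then started with 50 nM substrate and read immediately and after a further 10 min at room temperature.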
# POLK inh – inhibitors of human DNA polymerase kappa | purified Pol kappa, fluorescent DNA synthesis assay, 10 min | Potency, µM (highest dose often 107 µM), inactives show at the top dose activity, negative = inhibition, hits mostly inhibitors | 400,000 tested, 0.53% active | AID 588579; further: on the % scale 0 is the no-effect control and ±100 the full control effect
#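 50 nM final substrate added after 15 min RT preincubation of 10 nM Pol kappa with compound; fluorescence read at 0 and 10 min.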
# FEN1 inh-2 – confirmation of human FEN1 inhibitors. shares compounds with FEN1 inh-1. FEN1 flap cleavage, TAMRA/BHQ2 fluorogenic DNA substrate. Potency, µM, usual class: inhibitors. 880 tested, 79% active. AID 720498; further: nearly all actives have a fitted effect of over 60% in size
# Numbers without * were called inactive; ? = inconclusive; . = no result given; [ ] = dose if it differs, or a comment. Most compounds without a hit are left out; they make up all but 2.4% or so of the library. The call rests on the fitted dose curve; in most records, active means well fitted curve in the direction sought with a large enough effect; inconclusive means small, poorly fitted or top-dose-only effect, or another doubt; inactive means no such curve, though single readings can be large; an effect the other way counts as inactive or inconclusive. Potency means the concentration at half of the fitted maximal effect.
SMILES,Pol eta inh,POLI inh,FEN1 inh-1,WRN inhibitor,POLB inh,POLK inh,FEN1 inh-2
COc1ccc(CCNc2c3ccccc3nc3ccccc23)cc1OC,?,?,50µM*,-4%[11.6 µM],6.3µM*,?,?
O=c1c2ccccc2nc(N/N=C/c2ccc(O)cc2)n1O,-14%,-6%,25µM*,-11%[57.1 µM],6%,0%,30*
CCOC(=O)C1CCN(C(=O)COC(=O)c2ccc([N+](=O)[O-])o2)CC1,79µM*,50µM*,?,16%,.,-4%,11*
Cc1ccccc1CN1CCc2nc(N3CCN(c4ncccn4)CC3)ncc2C1,-6%,-23%,?,.,10%,-11%[60.1 µM],67*
COCCn1c(=NC(=O)c2ccc3c(c2)OCCO3)sc2cc(S(N)(=O)=O)ccc21,-26%,?,-2%,-9%[11.6 µM],-20%,-34%,?
Cc1ccc(NC(=O)CN2C(=O)CC(c3ccco3)Sc3ccccc32)cc1Cl (stereo unspecified),-20%,-21%,0%,.,?,0%,.
O=C(COC(=O)c1c2c(nc3ccccc13)/C(=C/c1cccc([N+](=O)[O-])c1)CCC2)NC1CCS(=O)(=O)C1 (stereo unspecified),-11%,5%,1%,-32%,2%,-20%,.
COc1ccc(NC(=O)COC(=O)c2c3c(nc4ccccc24)CCCC3)cc1,2%,0%,-15%,-11%,-18%,-21%,.
COc1cccc(/C=C2/SC(=S)N(CCCC(=O)Nc3ccc(O)cc3)C2=O)c1,5%,7%,15%,-1%,-7%,-7%,.
CCN1CCN(c2nc(Nc3ccc(NC(C)=O)cc3)nc(Nc3ccc(NC(C)=O)cc3)n2)CC1,?,?,?,25µM*,?,?,?
O=S(=O)(Nc1nc2ccccc2nc1NCc1ccco1)c1ccc(Cl)cc1,?,?,-10%,-15%,?,-4%,.
O=C(Cc1ccccc1)NC(c1ccco1)c1cc(Cl)c2cccnc2c1O (stereo unspecified),.,.,.,.,.,.,30*
O=C(COC(=O)c1ccc([N+](=O)[O-])o1)NC1CCCc2ccccc21 (stereo unspecified),?,?,?,-30%,.,-21%,24*
Nc1c(Cl)cc(-c2[nH]c3cc(C(=O)NCCO)ccc3c(=O)c2O)cc1Cl,?,?,18µM*,-35%,-5%,-6%,30*
CCN1C(=O)/C(=C/c2cn(-c3ccccc3)nc2-c2cccnc2)SC1=S,-19%,-2%,-3%,8%,.,3%,.
C=C[C@@]1(C)CC[C@H]2C(=CC[C@@H]3[C@]2(C)CCC[C@@]3(C)C(=O)O)C1,.,.,.,.,.,-3%[60.1 µM],.
S=Cc1ccc(/C=C/c2ccnc3ccccc23)cc1,.,47%,?,.,.,-20%,.
Cc1csc(NC(=O)CSc2nsc(SCC(=O)Nc3nc(C)cs3)c2C#N)n1,-4%,-1%,-6%,-10%,27%,-19%,.
CC(C)(C)/C(O)=C/c1nc2ccccc2oc1=O,-6%,26%,20µM*,3%[11.6 µM],-18%,0%,30*
CC(C)Nc1ccc(Nc2ccnc3cc4ccccc4cc23)cc1,-18%,?,25µM*,35µM*,14µM*,?,24*
c1nc(NCCCN2CCCCC2)c2cc(-c3ccc4c(c3)OCO4)ccc2n1,.,.,.,.,.,.,34*
CCOC(=O)c1c(CSc2ccccc2)n(C)c2cc(Br)c(OCC(O)CNC(CO)(CO)CO)cc12 (stereo unspecified),?,?,45µM*,?,?,-25%,43*
CC(C)c1nnc(NC(=O)c2nc(S(=O)(=O)Cc3ccc(F)cc3)ncc2Cl)s1,2%,?,4%,-7%,89%,-2%,.
Cc1nc2c(C(=O)NCCc3ccccc3)c[nH]n2c(=O)c1Cl,-11%,23%,-20%,-14%,34%,-5%,.
CSc1nsc(/C=C/Nc2ccc(F)cc2F)c1C#N,5%,119%,-13%,-35%[57.1 µM],-8%,-22%,.
SMILES,Pol eta inh,POLI inh,FEN1 inh-1,WRN inhibitor,POLB inh,POLK inh,FEN1 inh-2
O=C(COC(=O)c1ccc([N+](=O)[O-])s1)Nc1ccccc1,?,89µM*,-18%,-3%[57.1 µM],6.3µM*,-3%,21*
COc1cc2c(cc1OC)C(c1oc(-c3ccc(-c4cc(Cl)ccc4Cl)o3)cc1C)=NCC2,.,-2%,-5%,.,.,-6%,.
COc1cc(/C=C2\SC(=S)N(Nc3ccccc3)C2=O)ccc1O,?,50µM*,?,16µM*,11µM*,-31%,85*
CC(C)c1ncc([N+](=O)[O-])n1C,.,.,.,.,.,3%[19.4 µM],.
COc1cc(/C=C2/SC(=S)N(CC3CCCO3)C2=O)ccc1O (stereo unspecified),?,?,45µM*,79µM*,?,-21%,43*
O=C1c2cccc3cccc(c23)C(=O)N1OS(=O)(=O)c1ccc(Br)cc1,0%,80%,?,8%[11.6 µM],19%,3%,11*
COc1ccc(C(=O)c2cn(CC(=O)Nc3cc(OC)cc(OC)c3)c3ccc(OC)cc3c2=O)cc1,79µM*,?,?,.,-26%,-23%,?
Cn1cc(/C=C/c2cc[n+](C)cc2)c2cc(F)ccc21,?,45%,45µM*,-17%,?,-18%,38*
COc1cc(N)c(Cl)cc1C(=O)OCCCN1CCCCC1,.,.,.,.,.,6%[19.4 µM],.
COc1ccccc1/C=c1\sc2nc(-c3ccccc3OC)nn2c1=O,-2%,-5%,0%,-5%,3%,-8%,.
O=C(CSc1nc2ccccc2n1Cc1ccccc1Cl)N/N=C/c1ccccc1C(=O)O,-12%,4%,-21%,-14%,?,-3%,.
COc1ccccc1NC(C)C(=O)c1c(C)[nH]c2ccccc12 (stereo unspecified),.,-6%,?,.,.,-1%,.
CN(C)c1ccc(C=C2C(=O)c3ccccc3C2=O)cc1,.,30%,-4%,.,.,-7%,.
CCN(CC)CCNC(=O)c1cc2c(=O)n(C)c3ccccc3c2s1,-7%,7%,50µM*,43%,12%,17%,48*
Cc1ccc2nc(SC(Cc3cc(Cl)ccc3Cl)C(=O)O)[nH]c2c1 (stereo unspecified),-19%,29%,-9%,.,?,-4%[60.1 µM],.
COc1ccc(-c2[nH]c(-c3cccc(OC)c3)nc2SCC(=O)Nc2ccc3c(c2)OCO3)cc1,-28%,19%,-18%,.,-1%,-14%,.
O=C1C[C@H](c2ccc(-c3ccccc3)cc2)N1S(=O)(=O)c1ccccc1[N+](=O)[O-],.,-19%,-15%,.,.,-12%,.

# High-throughput results deposited in PubChem BioAssay by National Center for Advancing Translational Sciences (NCATS).
